Experiment [1] can be described thus: small molecules captured by biotinylated probe aFSTL3 – biochemical, small-molecule microarray, fluorescence 635/667, stem cell growth factor project, primary screen (AID 1064).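 Also: measures binding of the biotinylated anti-FSTL3 antibody to printed compounds.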 The following applies: higher = more signal.
A short description of experiment [2]: binders from COS7 lysate, DM2A8 probe, primary screen, torsin A project, cell lysate, small-molecule microarray, fluorescence 635/667 (AID 1065). The settings on record: higher = more signal, COS7 lysate expressing mutant human TOR1A.
Experiment [3] in a line: small molecules captured by biotinylated probe aFGF2 – biochemical, small-molecule microarray, fluorescence 635/667, stem cell growth factor project, primary screen (AID 1067).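 Also: measures binding of biotinylated aFGF2 protein to printed compounds on slides; z-score merges feature fluorescence and signal-to-noise across triplicate slides.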 The settings on record: higher = more signal.
The nature of experiment [4]: small molecules captured by biotinylated probe aFGF10 – biochemical, small-molecule microarray, fluorescence 635/667, stem cell growth factor project, primary screen (AID 1071).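 Also: score merges 667 nm spot intensity and signal to noise from triplicate slides.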 The settings on record: higher = more signal.
Experiment [5] deals with Neurogenic locus notch homolog protein 2 (Homo sapiens) (UniProt Q04721). Description: small molecules binding Notch2 protein – biochemical, small-molecule microarray, 635 nm fluorescence, stem cell growth factors, primary screen (AID 1073). The following applies: higher = more signal.
Neurogenic locus notch homolog protein 2 (Homo sapiens), sequence (Q04721 whole entry, looked up, canonical isoform): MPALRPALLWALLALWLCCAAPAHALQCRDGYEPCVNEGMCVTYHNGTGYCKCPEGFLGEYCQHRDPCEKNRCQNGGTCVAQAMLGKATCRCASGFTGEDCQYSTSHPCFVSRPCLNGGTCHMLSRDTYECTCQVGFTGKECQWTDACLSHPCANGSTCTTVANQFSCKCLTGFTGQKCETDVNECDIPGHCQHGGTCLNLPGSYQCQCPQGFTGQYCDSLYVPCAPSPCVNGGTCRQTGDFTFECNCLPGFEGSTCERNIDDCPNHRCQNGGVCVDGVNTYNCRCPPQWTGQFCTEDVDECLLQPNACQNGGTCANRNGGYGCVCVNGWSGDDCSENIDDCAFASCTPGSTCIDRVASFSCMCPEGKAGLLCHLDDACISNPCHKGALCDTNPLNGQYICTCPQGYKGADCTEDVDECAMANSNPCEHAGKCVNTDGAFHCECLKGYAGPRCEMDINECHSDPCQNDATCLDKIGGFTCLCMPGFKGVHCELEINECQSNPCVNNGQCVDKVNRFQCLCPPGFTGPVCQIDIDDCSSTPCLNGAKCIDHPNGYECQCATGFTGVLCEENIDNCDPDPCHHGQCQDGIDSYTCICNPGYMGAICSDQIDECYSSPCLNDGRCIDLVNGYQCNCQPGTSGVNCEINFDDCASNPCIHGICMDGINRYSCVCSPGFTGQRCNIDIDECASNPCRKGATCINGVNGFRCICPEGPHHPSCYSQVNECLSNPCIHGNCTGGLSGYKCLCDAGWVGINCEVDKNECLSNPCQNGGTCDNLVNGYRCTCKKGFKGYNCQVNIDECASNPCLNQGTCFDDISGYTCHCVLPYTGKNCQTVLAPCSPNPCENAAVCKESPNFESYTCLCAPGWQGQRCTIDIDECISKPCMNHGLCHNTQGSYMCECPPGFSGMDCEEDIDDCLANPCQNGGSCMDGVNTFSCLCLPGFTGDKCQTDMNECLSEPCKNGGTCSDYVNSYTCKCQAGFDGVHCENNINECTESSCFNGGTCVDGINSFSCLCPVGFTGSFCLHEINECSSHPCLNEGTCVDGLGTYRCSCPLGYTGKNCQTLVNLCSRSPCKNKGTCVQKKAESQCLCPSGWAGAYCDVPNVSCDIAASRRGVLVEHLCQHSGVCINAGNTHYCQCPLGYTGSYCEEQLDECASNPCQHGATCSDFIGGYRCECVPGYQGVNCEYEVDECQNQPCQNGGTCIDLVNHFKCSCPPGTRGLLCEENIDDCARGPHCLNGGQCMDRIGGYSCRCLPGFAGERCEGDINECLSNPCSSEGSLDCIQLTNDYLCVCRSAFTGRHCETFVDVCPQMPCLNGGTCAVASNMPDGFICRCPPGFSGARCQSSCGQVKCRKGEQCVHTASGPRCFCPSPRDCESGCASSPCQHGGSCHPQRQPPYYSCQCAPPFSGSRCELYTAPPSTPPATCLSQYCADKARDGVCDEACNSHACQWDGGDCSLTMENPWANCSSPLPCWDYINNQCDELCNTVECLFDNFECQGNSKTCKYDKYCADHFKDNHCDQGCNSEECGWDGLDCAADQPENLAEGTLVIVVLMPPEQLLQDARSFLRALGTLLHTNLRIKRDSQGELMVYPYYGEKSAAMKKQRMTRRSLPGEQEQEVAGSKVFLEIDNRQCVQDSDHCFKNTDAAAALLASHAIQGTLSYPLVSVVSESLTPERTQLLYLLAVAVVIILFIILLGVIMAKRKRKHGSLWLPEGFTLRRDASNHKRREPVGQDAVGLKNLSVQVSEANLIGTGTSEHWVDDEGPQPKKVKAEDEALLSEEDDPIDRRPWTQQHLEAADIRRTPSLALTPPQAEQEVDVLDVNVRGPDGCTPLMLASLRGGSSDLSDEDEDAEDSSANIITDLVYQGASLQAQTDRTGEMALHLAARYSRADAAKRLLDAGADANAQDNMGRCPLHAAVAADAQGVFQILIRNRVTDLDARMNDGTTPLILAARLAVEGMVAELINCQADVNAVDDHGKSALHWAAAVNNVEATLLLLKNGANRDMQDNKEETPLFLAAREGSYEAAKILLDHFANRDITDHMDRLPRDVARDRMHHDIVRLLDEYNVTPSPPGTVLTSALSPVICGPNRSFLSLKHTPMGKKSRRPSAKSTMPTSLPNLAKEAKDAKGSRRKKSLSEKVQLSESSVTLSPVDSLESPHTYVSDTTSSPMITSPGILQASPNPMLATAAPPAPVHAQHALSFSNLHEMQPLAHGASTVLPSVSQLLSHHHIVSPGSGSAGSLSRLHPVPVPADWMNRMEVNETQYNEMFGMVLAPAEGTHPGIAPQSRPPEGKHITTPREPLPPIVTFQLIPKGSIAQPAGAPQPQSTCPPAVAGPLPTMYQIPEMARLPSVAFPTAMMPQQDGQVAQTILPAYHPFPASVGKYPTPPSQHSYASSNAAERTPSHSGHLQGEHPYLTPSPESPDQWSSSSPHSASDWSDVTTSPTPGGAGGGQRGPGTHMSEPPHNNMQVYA
The target in experiment [6] is Pro-neuregulin-1, membrane-bound isoform (Homo sapiens) (UniProt Q02297). Nature of the experiment: small molecules binding neuregulin-1 protein – biochemical, small-molecule microarray, fluorescence 635/667, psychiatric disease protein project, primary screen (AID 1075).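 Also: score combines 667 nm spot fluorescence with signal to noise.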 The following applies: NRG1 binding, 635 nm fluorescence, higher = more signal.
In experiment [7] the test system is Neuregulin-1 EGF-like domain. Description: small molecules binding NRG1 EGF domain – biochemical, small-molecule microarray, 635 nm fluorescence, primary screen (AID 1081).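 Also: binding of the protein to compounds printed on small-molecule microarray slides.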 The settings on record: higher = more signal.
A short description of experiment [8]: FRG1 expression reporter modulators in myotubes – cell-based, C2C12 myotubes, firefly/Renilla luciferase, luminescence, FRG1 inhibition for FSHD, primary screen (AID 1084). The following applies: FRG1 promoter luciferase, higher = more signal, called active from +8 up or from −8 down.
Experiment [9] can be described thus: small molecules captured by biotinylated probe aFST – biochemical, small-molecule microarray, fluorescence 635/667, stem cell growth factor project, primary screen (AID 1086).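 Also: score merges 667 nm fluorescence with signal-to-noise of each printed compound spot.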 The following applies: higher = more signal.
Experiment [10] is described as follows: binders of probe aHhip on microarray, primary screen, stem cell growth factor project, biochemical, small-molecule microarray, fluorescence 635/667 (AID 1087).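 Also: score merges spot fluorescence at 667nm with spot signal to noise ratio.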 The settings on record: higher = more signal.
Experiment [11] deals with PRMT1 (protein arginine N-methyltransferase 1). Description: small molecules binding arginine methyltransferase PRMT1 – biochemical, small-molecule microarray, 635 nm fluorescence, primary screen (AID 1088).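 Also: binding of Prmt1 protein to compounds spotted on small-molecule microarray slides.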 The settings on record: higher = more signal.
The nature of experiment [12]: growth effects on S. cerevisiae YJM789 – YJM789 clinical isolate, OD600, 24 h, basal, primary screen (AID 1089).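 Also: growth of clinical yeast isolate S. cerevisiae YJM 789 seeded 1000 cells per well; test concentration not given here.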 The settings on record: higher = more signal, called active from +8 up or from −8 down.
Experiment [13] can be described thus: S. pombe growth modifiers, basal conditions – strain 972, OD600, 24 h, no modulator, primary screen (AID 1090).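 Also: basal condition with compound alone and no growth modifier present; test concentration not given here.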 The following applies: S. pombe 972 growth, higher = more signal, called active from +8 up or from −8 down.
A short description of experiment [14]: budding yeast growth modifiers under rapamycin – strain BY4716, OD600, 96 h, primary screen (AID 1091). Also: test concentration not given here. The settings on record: S. cerevisiae BY4716 + rapamycin, higher = more signal, called active from +8 up or from −8 down.
Experiment [15] addresses Torsin-1A-interacting protein 2 (Homo sapiens) (UniProt Q8NFQ8). Description: small molecules binding lysate-expressed LULL1 – cell lysate, human LULL1 lysate, 635/667 nm fluorescence, primary screen (AID 1092).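 Also: probe is lysate of COS7 cells overexpressing human LULL1; score merges per-feature 667 nm fluorescence with signal-to-noise.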 The settings on record: small-molecule microarray, hLULL1 lysate binding, 635 nm fluorescence; higher = more signal.
Experiment [16] in a line: optical density change of DRC41 E. coli – strain DRC41, OD650, 24 h, E. coli filamentation project, primary screen (AID 1093).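 Also: MC1000 strain lacking acrAB efflux and sulA so SOS filamentation is blocked; test concentration not given here.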 The following applies: E. coli DRC41 growth, higher = more signal, called active from +8 up or from −8 down.
A short description of experiment [17]: probe aLefty2 binding to arrayed compounds – biochemical, biotinylated probe, 635/667 nm fluorescence, primary screen (AID 1094).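 Also: score merges spot fluorescence near 667 nm with spot signal-to-noise ratio.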 The following applies: small-molecule microarray, higher = more signal.
The subject of experiment [18] is Noggin (protein binding on small-molecule microarray). Nature of the experiment: small molecules binding Noggin protein – biochemical, 635/667 nm fluorescence, primary screen (AID 1095).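 Also: score merges 667 nm feature fluorescence with signal to noise over triplicate slides.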 The settings on record: 635 nm fluorescence, higher = more signal.
The target of experiment [19] is Neurogenic locus notch homolog protein 3 (Homo sapiens) (UniProt Q9UM47). Description: small molecules binding NOTCH3 protein – biochemical, 635/667 nm fluorescence, primary screen (AID 1096). The settings on record: small-molecule microarray, 635 nm fluorescence, higher = more signal.
Neurogenic locus notch homolog protein 3 (Homo sapiens), sequence (Q9UM47 whole entry, looked up): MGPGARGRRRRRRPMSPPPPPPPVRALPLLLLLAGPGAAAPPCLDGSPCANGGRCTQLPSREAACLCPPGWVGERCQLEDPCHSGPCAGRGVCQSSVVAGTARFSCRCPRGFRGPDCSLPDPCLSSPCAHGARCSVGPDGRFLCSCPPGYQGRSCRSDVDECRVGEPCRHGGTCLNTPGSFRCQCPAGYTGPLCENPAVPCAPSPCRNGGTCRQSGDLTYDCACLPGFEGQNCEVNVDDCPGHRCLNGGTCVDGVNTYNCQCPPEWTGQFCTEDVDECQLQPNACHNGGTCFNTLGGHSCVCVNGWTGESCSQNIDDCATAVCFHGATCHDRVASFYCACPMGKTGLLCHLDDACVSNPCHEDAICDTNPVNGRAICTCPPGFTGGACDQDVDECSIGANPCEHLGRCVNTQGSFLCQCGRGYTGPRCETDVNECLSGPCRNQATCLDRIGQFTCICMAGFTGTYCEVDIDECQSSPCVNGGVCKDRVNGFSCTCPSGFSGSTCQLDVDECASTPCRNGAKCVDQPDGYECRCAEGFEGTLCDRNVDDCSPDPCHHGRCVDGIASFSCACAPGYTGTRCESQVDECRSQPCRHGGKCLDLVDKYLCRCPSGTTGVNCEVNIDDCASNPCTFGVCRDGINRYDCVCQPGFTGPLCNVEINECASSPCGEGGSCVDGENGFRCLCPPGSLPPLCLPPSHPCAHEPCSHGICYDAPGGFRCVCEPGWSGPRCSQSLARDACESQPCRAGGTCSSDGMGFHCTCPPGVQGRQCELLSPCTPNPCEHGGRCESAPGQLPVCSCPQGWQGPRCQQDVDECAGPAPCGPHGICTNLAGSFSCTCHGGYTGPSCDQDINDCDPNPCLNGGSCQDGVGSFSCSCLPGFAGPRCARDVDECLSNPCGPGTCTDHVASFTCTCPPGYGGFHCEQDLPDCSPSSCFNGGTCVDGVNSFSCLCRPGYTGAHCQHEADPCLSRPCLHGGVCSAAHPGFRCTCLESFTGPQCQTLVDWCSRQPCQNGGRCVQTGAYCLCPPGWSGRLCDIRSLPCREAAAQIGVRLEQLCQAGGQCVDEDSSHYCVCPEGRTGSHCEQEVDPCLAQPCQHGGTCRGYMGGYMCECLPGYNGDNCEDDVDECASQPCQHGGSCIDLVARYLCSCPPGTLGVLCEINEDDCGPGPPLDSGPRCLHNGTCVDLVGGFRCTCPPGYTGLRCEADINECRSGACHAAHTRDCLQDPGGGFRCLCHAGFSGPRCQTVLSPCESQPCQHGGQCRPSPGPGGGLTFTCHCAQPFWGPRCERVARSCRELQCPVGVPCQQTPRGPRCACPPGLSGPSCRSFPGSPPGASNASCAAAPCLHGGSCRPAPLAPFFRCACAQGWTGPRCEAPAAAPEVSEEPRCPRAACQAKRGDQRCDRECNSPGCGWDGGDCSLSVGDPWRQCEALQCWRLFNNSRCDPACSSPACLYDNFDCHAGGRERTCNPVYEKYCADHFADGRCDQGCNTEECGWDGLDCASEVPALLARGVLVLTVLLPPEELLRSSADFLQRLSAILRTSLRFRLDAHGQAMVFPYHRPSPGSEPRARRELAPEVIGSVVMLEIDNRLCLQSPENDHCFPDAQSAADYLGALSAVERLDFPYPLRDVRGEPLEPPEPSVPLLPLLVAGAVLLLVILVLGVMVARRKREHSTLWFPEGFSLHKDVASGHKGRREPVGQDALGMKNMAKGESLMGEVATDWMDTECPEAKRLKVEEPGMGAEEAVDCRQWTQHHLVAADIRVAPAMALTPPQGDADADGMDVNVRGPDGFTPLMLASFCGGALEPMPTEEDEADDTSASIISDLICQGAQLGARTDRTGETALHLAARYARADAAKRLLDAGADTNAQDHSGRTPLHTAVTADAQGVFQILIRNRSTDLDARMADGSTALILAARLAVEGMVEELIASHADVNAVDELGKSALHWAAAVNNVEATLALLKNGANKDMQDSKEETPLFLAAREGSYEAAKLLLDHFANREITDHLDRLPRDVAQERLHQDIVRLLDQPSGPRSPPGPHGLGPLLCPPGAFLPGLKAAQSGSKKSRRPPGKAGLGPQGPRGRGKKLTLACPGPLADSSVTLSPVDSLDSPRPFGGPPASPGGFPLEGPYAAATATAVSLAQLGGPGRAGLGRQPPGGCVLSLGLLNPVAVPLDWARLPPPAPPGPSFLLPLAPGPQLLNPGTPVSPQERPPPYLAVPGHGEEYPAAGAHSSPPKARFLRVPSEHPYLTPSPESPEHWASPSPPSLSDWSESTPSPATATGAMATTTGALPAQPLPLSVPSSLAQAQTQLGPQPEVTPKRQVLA
A short description of experiment [20]: probe aEGFR binding to arrayed compounds – biochemical, biotinylated probe, 635/667 nm fluorescence, primary screen (AID 1097).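 Also: probe is a biotinylated anti-EGFR antibody binding compounds printed on slides; score combines fluorescence near 667 nm and signal to noise of each spot.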 The following applies: small-molecule microarray, higher = more signal.

Activity calls are given as the source filed them.

Take `CN1C(=O)C2C=CC(C(O)c3ccc(I)cc3)N(NC(=O)OC(C)(C)C)C2C1=O` (stereo not given): the composite z-score in experiment [1] was 0.108; in experiment [2], -0.0004; in [3], 0.111; in [4], 0.652; in experiment [5], 1.68; in experiment [6], 1.69. Moreover, the composite z-score was 1.38 in [7]; 1.18 in experiment [9]; -0.0994 in [10]; 0.896 in [11]; 3.21 in experiment [15]; 0.0607 in experiment [17]. Moreover, the figures for the composite z-score in experiment [18], in [19] and in [20] were 0.17, 1.04 and 0.157, respectively. For the same compound, the z-score in [8] was -3.23 (inactive); in [12], 0.725 (inactive); in [13], -0.424 (inactive); in experiment [14], 0.931 (inactive); in experiment [16], -1.07 (inactive).
Take `O=C1[C@H]2[C@H]3[C@H](O)[C@H](O)CC(=NO[C@@H]4O[C@H](CO)[C@@H](O)[C@H](O)[C@H]4O)[C@@H]3CC[C@H]2C(=O)N1Cc1ccccc1`: the composite z-score in [1] is -0.466; in [2] it was 1.08; in experiment [3], -0.074; in [4], 0.312; in [5], 0.595; in experiment [6], -0.516. The composite z-score in experiment [7] is -0.9; in experiment [9], 0.756; in experiment [10], -0.0994; in experiment [11], 0.346; in [15], 0.218; in [17], -0.103. For the same compound, the values for the composite z-score in experiment [18], in experiment [19] and in [20] were 0.574, 0.433 and 0.0673, respectively. Also, the z-score in experiment [8] is -0.7 (inactive); in experiment [12], -0.3 (inactive); in experiment [13], -0.13 (inactive); in experiment [14], -0.556 (inactive); in [16], 0.0628 (inactive).
Take `CC(C)NC(=O)[C@@]1(c2ccc([N+](=O)[O-])cc2)CC(=O)N(CC23CC4CC(CC(C4)C2)C3)[C@@H]1c1ccc(CO)cc1I`: the composite z-score in experiment [1] amounted to 0.765; in experiment [2], 0.0289; in [3] it was 0.11; in experiment [4] it was 0.252; in experiment [5], 0.931; in experiment [6], 0.607. For the same compound, the composite z-score in experiment [7] is 0.964; in experiment [9], 0.481; in experiment [10], -0.0645; in experiment [11] it was 1.52; in experiment [15] it was 2.53; in [17], 0.448. Further, the composite z-score in experiment [18] came out at 0.176; in experiment [19], 0.341; in [20], 0.0743. In addition, the z-score was -3.71 (inactive) in experiment [8]; 0.151 (inactive) in experiment [12]; 0.168 (inactive) in experiment [13]; 5.83 (inactive) in [14]; -0.525 (inactive) in experiment [16].
With `COCCNC(=O)OCC1CCCC2(CC(OC(=O)NCCc3ccc(F)cc3)CC(CCC(=O)N[C@@H](C)C(=O)OC)O2)O1` (stereo not given in full), the composite z-score is -0.576 in experiment [1]; 0.37 in experiment [2]; -0.132 in experiment [3]; 0.632 in [4]; 1.1 in experiment [5]; 0.511 in experiment [6]. Further, the composite z-score is 0.777 in experiment [7]; 0.347 in experiment [9]; -0.196 in experiment [10]; 1.5 in experiment [11]; 0.876 in [15]; -0.0845 in [17]. Also, the composite z-score was 0.403 in [18], 1.08 in experiment [19] and 0.433 in experiment [20]. The z-score in experiment [8] was -0.0861 (inactive); in experiment [12], 0.104 (inactive); in [13] it was -0.0142 (inactive); in [14], 0.647 (inactive); in [16], 0.0947 (inactive).
Take `CC(C)=CCCC(C)=CCON=C1C[C@@H](O)[C@@H](O)[C@@H]2[C@@H]3C(=O)N(C[C@@H]4CCCO4)C(=O)[C@@H]3CC[C@@H]12`: the composite z-score in experiment [1] is -0.518; in experiment [2], 1; in experiment [3] it was -0.134; in experiment [4], 0.84; in [5] it was 0.449; in experiment [6], 0.614. Besides, the composite z-score in experiment [7] was 1.08; in experiment [9], 0.28; in experiment [10], 0.0749; in [11], 1.54; in experiment [15], 2.34; in experiment [17] it was -0.133. For the same compound, the composite z-score in experiment [18] was 1.3; in experiment [19], 1.01; in experiment [20] it was -0.0556. Besides, the z-score was -0.24 (inactive) in [8]; -0.224 (inactive) in experiment [12]; 0.574 (inactive) in [13]; -0.618 (inactive) in [14]; 0.325 (inactive) in [16].

The values are drawn from PubChem BioAssay.
